Measured values published in PubChem BioAssay (Tox21).
Several values for one entry are separate records, joined by “and”; a condition that tells them apart may be missing. Identical values can stand only once. Results filed as inconclusive are left out. A structure can be active in one record and inactive in another. Activity calls are given as the source filed them. Unless noted, the call rests on the fitted dose curve; in most records, active means well fitted curve in the direction sought with a large enough effect in the repeat runs; inconclusive means weak or mixed curves; inactive means no such curve, though single readings can be large; an effect the other way counts as inactive or inconclusive.

Legend:
[1] = molecular target: Luciferin 4-monooxygenase (Photinus pyralis) (UniProt P08659); assay: qHTS assay to identify small molecule inhibitors of firefly luciferase (AID 1224835); further: nearly all actives have a fitted effect of over 25% in size; further: potency means the concentration at half of the fitted maximal effect; settings: purified P. pyralis luciferase, luminescence inhibition; series mostly up to 115 µM
Luciferin 4-monooxygenase (Photinus pyralis), sequence (P08659 whole entry, looked up): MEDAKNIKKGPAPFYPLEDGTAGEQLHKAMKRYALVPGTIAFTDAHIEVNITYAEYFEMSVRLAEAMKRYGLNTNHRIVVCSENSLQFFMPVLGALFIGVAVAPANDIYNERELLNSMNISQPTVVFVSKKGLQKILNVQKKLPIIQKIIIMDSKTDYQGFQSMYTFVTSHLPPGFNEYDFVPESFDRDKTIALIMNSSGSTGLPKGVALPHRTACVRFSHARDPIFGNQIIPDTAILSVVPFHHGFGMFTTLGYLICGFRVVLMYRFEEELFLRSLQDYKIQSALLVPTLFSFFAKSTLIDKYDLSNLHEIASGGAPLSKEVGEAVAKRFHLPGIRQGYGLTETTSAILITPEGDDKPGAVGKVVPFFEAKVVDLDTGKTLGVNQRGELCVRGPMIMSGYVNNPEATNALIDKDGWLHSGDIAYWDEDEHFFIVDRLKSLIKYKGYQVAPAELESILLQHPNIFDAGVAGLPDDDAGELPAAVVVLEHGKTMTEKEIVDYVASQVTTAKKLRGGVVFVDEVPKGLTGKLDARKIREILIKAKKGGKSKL
How it was run: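 Inhibition of purified Photinus luciferase is measured by luminescence. Substrate levels (D-luciferin, ATP) sit at their KM values. Each compound is tested in a concentration series.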

[2] = molecular target: Nuclear receptor subfamily 1 group I member 3 (Homo sapiens) (UniProt Q14994); assay: qHTS assay to identify small molecule agonists of the constitutive androstane receptor (CAR) signaling pathway (AID 1224839); settings: HepG2 hCAR CYP2B6-luciferase, agonist mode, 24 h; series mostly up to 92.4 µM; further: nearly all actives have a fitted effect of over 15% in size; further: potency means the concentration at half of the fitted maximal effect
Nuclear receptor subfamily 1 group I member 3 (Homo sapiens), sequence (Q14994 whole entry, looked up): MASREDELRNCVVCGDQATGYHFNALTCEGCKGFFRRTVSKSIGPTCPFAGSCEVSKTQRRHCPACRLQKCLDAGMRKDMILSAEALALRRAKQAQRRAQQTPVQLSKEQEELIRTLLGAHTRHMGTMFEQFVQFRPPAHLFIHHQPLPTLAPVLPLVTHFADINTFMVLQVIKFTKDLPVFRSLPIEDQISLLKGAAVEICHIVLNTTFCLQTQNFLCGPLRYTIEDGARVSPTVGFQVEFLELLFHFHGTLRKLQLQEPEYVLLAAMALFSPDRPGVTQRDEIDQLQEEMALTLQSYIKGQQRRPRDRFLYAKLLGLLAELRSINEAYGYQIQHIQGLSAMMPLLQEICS
How it was run: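 Luminescence read-out (ONE-Glo, 30 min, room temperature) from double-stable HepG2-CYP2B6-hCAR cells exposed 24 h to 15-point compound series in presence of 0.75 uM PK11195 final.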

[3] = qHTS assay to identify small molecule antagonists of the estrogen related receptor signaling pathway with the pleiotropic PPARgamma coactivator (PGC) from Tox21 10K library (AID 1224841; call rule not given here; further: actives are mostly falling curves and most rising ones were filed inactive; nearly all actives have a fitted effect of over 50% in size; further: potency means the concentration at half of the fitted maximal effect); settings: PGC/ERR reporter cell line, ONE-Glo luciferase, 18 h; series mostly up to 92.4 µM
How it was run: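 In the PGC/ERR line, DMSO solutions of test chemicals are pin-delivered to 2,000 cells/well six hours after dispensing. Following eighteen hours' incubation, One-Glo reagent is added and luminescence recorded.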

[4] = qHTS assay to identify small molecule agonists of the estrogen related receptor signaling pathway with the pleiotropic PPARgamma coactivator (PGC) from Tox21 10K library (AID 1224842); settings: PGC/ERR reporter cell line, luciferase ONE-Glo, 18 h; series mostly up to 92.4 µM; further: nearly all actives have a fitted effect of over 15% in size
How it was run: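 Luminescence from One-Glo (30 min, room temperature) measured after PGC/ERR cells had 18 h at 37 C with pinned compound (23 nL in DMSO). Cells had been seeded at 2,000 per well and pre-incubated 6 h.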

[5] = qHTS assay to identify small molecule agonists of the hypoxia (HIF-1) signaling pathway - cell viability counter screen (AID 1224844; calls by dose curve; further: nearly all actives have a fitted effect of over 50% in size; further: potency means the concentration at half of the fitted maximal effect); settings: HRE-bla ME-180 viability, CellTiter-Glo luminescence, 17 h; series mostly up to 76.8 µM
How it was run: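 Same wells as the HIF-1 reporter screen; ME-180 cells carrying HRE-bla, 17 hr treatment at 37C; CellTiter-Glo luminescence read after 30 min at room temperature.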

[6] = qHTS assay to identify small molecule agonists of the constitutive androstane receptor (CAR) signaling pathway - cell viability counter screen (AID 1224836); settings: HepG2-CYP2B6-hCAR viability, CellTiter-Fluor, 23 h, PK11195 added to every well; series mostly up to 92.4 µM; further: nearly all actives have a fitted effect of over 45% in size; further: potency means the concentration at half of the fitted maximal effect
How it was run: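 Viability read-out: CellTiter-Fluor fluorescence after 23 h compound exposure at 37 C/5% CO2 in double-stable HepG2-CYP2B6-hCAR cells, with PK11195 present at 0.75 uM final; compounds tested in 15-point titration.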

[7] = qHTS assay to identify small molecule antagonists of the estrogen related receptor signaling pathway with the pleiotropic PPARgamma coactivator (PGC) from Tox21 10K library - cell viability counter screen (AID 1224840; active means well fitted cell-killing curve with a large enough effect in the repeat runs, not every such curve was filed as active; further: nearly all actives have a fitted effect of over 40% in size; further: potency means the concentration at half of the fitted maximal effect); settings: PGC/ERR reporter cells viability, CellTiter-Fluor, 17.5 h; series mostly up to 92.4 µM
How it was run: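 Viability counter screen, PGC/ERR cells: 17.5 h compound exposure at 37 C, CellTiter-Fluor fluorescence endpoint.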

[8] = molecular target: Thyrotropin receptor (Homo sapiens) (UniProt P16473); assay: qHTS assay to identify small molecule agonists of the thyroid stimulating hormone receptor (TSHR) signaling pathway (AID 1224843; calls by dose curve; further: nearly all actives have a fitted effect of over 45% in size; further: potency means the concentration at half of the fitted maximal effect); settings: TSHR-HEK293 cells, cAMP HTRF, agonist mode, 30 min; series mostly up to 92.4 µM
Thyrotropin receptor (Homo sapiens), sequence (P16473 whole entry, looked up): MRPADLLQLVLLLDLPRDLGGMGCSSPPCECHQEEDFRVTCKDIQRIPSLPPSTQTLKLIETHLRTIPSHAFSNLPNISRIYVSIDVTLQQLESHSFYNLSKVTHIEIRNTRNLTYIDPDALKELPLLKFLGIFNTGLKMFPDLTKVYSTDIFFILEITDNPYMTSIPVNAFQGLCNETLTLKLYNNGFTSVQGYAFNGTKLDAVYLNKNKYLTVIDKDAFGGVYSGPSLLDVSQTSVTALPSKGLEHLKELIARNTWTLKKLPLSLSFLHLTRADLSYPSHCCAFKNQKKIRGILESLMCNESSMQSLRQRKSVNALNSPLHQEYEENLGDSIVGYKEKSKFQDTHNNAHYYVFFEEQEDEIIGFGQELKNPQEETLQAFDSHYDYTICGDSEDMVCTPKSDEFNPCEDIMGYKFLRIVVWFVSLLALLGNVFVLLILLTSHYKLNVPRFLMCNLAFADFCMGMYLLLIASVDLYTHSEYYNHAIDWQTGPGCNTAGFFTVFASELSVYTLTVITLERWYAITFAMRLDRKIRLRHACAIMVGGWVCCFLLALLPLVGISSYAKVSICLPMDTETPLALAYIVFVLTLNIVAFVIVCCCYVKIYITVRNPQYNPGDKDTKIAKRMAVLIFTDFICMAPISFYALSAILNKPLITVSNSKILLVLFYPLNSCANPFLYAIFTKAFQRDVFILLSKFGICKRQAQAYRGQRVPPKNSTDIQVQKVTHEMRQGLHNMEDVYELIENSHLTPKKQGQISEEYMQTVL
How it was run: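 Agonist activity read as cAMP rise via d2/cryptate HTRF competition, 1 h room-temperature detection, in HEK293 cells expressing TSHR. Fifteen-point titrations, each run in triplicate, with a 30 min room-temperature incubation beforehand.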

[9] = qHTS assay to identify small molecule antagonists of the constitutive androstane receptor (CAR) signaling pathway - cell viability counter screen (AID 1224837); settings: HepG2-CYP2B6-hCAR viability, CellTiter-Fluor, 23 h, co-treated with 50 nM CITCO; series mostly up to 92.4 µM; further: nearly all actives have a fitted effect of over 45% in size; further: potency means the concentration at half of the fitted maximal effect
How it was run: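 In quantitative HTS format, compounds at 15 concentrations were applied to HepG2 cells double-transfected with hCAR and CYP2B6-2.2kb under 50 nM CITCO stimulation; live-cell protease activity was read after 23 hr via CellTiter-Fluor.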

[10] = molecular target: Nuclear receptor subfamily 1 group I member 3 (Homo sapiens) (UniProt Q14994); assay: qHTS assay to identify small molecule antagonists of the constitutive androstane receptor (CAR) signaling pathway (AID 1224838); settings: HepG2-CYP2B6-hCAR luciferase, CITCO-stimulated, 24 h; series mostly up to 92.4 µM; further: nearly all actives have a fitted effect of over 40% in size; further: potency means the concentration at half of the fitted maximal effect
How it was run: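 CITCO-stimulated (50 nM final) HepG2 cells stably transfected with hCAR and CYP2B6-2.2kb luciferase were exposed to compounds at 15 concentrations for 24 h at 37 C/5% CO2. A luciferase reagent was added and luminescence recorded after 30 min.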

Measured: Potency
On the % scale 0 is the no-effect control and ±100 the full control effect.

C[C@]12CC[C@H](O)C[C@H]1CC[C@@H]1[C@@H]2C[C@@H](O)[C@]2(C)[C@@H](C3=CC(=O)OC3)CC[C@]12O
active: [3] 3.86 µM | [5] 11 µM
inactive: [1] | [2] | [4]

CCc1ccccc1C
inactive: [1] | [6] | [7] | [3] | [4] | [8] | [5]

Oc1ccc(C2(c3ccc(O)cc3)c3ccccc3-c3ccccc32)cc1
inactive: [1] | [4]
active: [9] 61.1 µM | [7] 61.1 µM

CC1(c2ccc(Oc3ccccc3)cc2)OC(=O)N(Nc2ccccc2)C1=O (configuration not stated)
inactive: [1] | [10] | [4]
active: [3] 4.89 µM | [5] 22 µM

C=CCC1=C(C)C(OC(=O)C2C(C=C(C)C)C2(C)C)CC1=O (configuration not stated)
inactive: [1] | [9] | [10] | [4]
active: [2] 16.3 µM | [3] 20.5 µM

Cn1cc(C2=C(c3cn(C4CCN(Cc5ccccn5)CC4)c4ccccc34)C(=O)NC2=O)c2ccccc21
inactive: [1] | [9] | [7] | [4] | [8] | [5]

CCCCCCCCCCCCCCCC[n+]1ccccc1
inactive: [1]
active: [6] 25.5 µM and 15.4 µM and 13.5 µM | [7] 53.7 µM [middle of 4 runs]
57.5 µM (active) and inactive: [5]

CCCCCCCCCCCCCN1CC(C)OC(C)C1 (configuration not stated)
inactive: [1] | [6] | [7] | [8] | [5]

CC(=O)OC1(c2ccccc2)CCN(CCc2ccccc2)CC1
active: [10] 8.84 µM
inactive: [1] | [2] | [7] | [8] | [5]

CC(C)CC(C)(c1ccc(O)cc1)c1ccc(O)cc1
active: [2] 6.87 µM and 2.17 µM | [3] 54.6 µM
inactive: [1] | [4] | [5]
48.7 µM (active) and inactive: [8]

[CH3][Hg][Cl]
active: [1] 5.62 µM | [6] 24.3 µM | [7] 38.5 µM | [5] 10.9 µM
inactive: [2] | [8]

O=C1c2ccccc2C(=O)C1C(=O)C(c1ccccc1)c1ccc(Cl)cc1 (configuration not stated)
active: [3] 6.11 µM | [5] 9.77 µM
inactive: [1] | [10] | [4] | [8]

CC(C)(C)c1ccc(CSc2cnn(C(C)(C)C)c(=O)c2Cl)cc1
inactive: [1] | [10] | [2] | [7] | [4]
active: [3] 0.0049 µM

COP(=O)(OC)SCn1c(=O)oc2cc(Cl)cnc21
inactive: [1] | [2] | [7] | [4]
active: [6] 30.6 µM | [5] 49 µM

O=CC(Br)(Br)Br
active: [6] 30.5 µM | [9] 27.2 µM | [10] 30.5 µM | [7] 15.3 µM
inactive: [2]

C[C@@H]1CC[C@@]2(OC1)O[C@H]1[C@@H](O)[C@H]3[C@@H]4CC[C@H]5C[C@@H](O[C@@H]6O[C@H](CO)[C@H](O[C@@H]7O[C@H](CO)[C@@H](O)[C@H](O[C@@H]8OC[C@@H](O)[C@H](O)[C@H]8O)[C@H]7O[C@@H]7O[C@H](CO)[C@@H](O)[C@H](O[C@@H]8O[C@H](CO)[C@@H](O)[C@H](O)[C@H]8O)[C@H]7O)[C@H](O)[C@H]6O)[C@H](O)C[C@]5(C)[C@H]4CC[C@]3(C)[C@H]1[C@@H]2C
active: [6] 23 µM | [9] 25.8 µM | [7] 20.5 µM | [3] 40.9 µM | [5] 11.6 µM
inactive: [2] | [4]

CC(C)CC(C)N (configuration not stated)
inactive: [6] | [9] | [7] | [3] | [4] | [5]

CC(=O)c1ccc(-c2ccccc2)cc1
inactive: [6] | [9] | [10] | [7] | [8] | [5]
active: [2] 48.6 µM

CN(C)C1CSSSC1
inactive: [6] | [9] | [10] | [2] | [7] | [4] | [5]

CCCCCCCCCCCCBr
inactive: [6] | [9] | [10] | [2] | [7]

CC(C)(C)c1cc([N+](=O)[O-])cc(C(C)(C)C)c1O
active: [6] 19.3 µM | [9] 21.7 µM | [2] 5.45 µM | [7] 13.7 µM | [3] 2.73 µM
inactive: [4] | [8] | [5]

N#CC(Cl)Cl
inactive: [6] | [9] | [7] | [4]

CC(=O)C(Cl)(Cl)Cl
inactive: [2] | [4] | [5]
active: [6] 16.6 µM | [9] 20.9 µM | [10] 23.5 µM | [7] 23.5 µM | [3] 8.34 µM

O=[N+]([O-])O.O=[N+]([O-])O.[Cd]
active: [6] 7.7 µM | [9] 6.11 µM | [7] 3.06 µM

CCCCCCCCCCCCCC[P+](CCCCCC)(CCCCCC)CCCCCC (tested in a mixture with another compound)
active: [6] 17.2 µM | [9] 17.2 µM | [7] 24.3 µM

Clc1ccc(-c2ccccc2)cc1
inactive: [6] | [9] | [10] | [2] | [7] | [3] | [4] | [8] | [5]

C=CC(=O)N(C)C
inactive: [6] | [9] | [7] | [4] | [8] | [5]
active: [3] 27.3 µM
